Our source for the growth values is PubChem BioAssay (NCI).

Compounds without any hit were thinned out: in the full panel of roughly 83,000, 20% have a hit.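 Method: cells in 96-well plates; compound added at one concentration; 48 h incubation; percent growth measured; values under 10 scored active.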 A number with no mark means an inactive call. Active and inactive are the calls of the source.

The first test relates to A498 renal. Nature of the test: NCI-60 one-dose screen, 48 h (100 = growth as untreated, 0 = no growth, -100 = all killed). The settings on record: 10 µM unless noted.
For the molecule `CCC1S/C(=N\N=C(/C)c2cccs2)N(c2ccccc2)C1=O` (stereo unspecified), the growth was 108%.

For `COc1ccc2c(c1)/C(=C/c1c(-c3cc(OC)c(OC)c(OC)c3Br)nc3sccn13)C(=O)N2`, the growth is 108%.

`N#CC(C#N)=C(C#N)c1c[nH]c2ccccc12`: the growth was 101%.

`CNC(=O)NN`: the growth is 93.2%.

As to `ClC1c2ccccc2CCc2ccccc21`, the growth is 102%.

As for `COc1ccc(-c2cc3ccc(N(C)C)cc3nc2N)c(F)c1`, the growth was 47.1%.

On to `CCOC(=O)C(C)(CSSCC(C)(NC(=O)c1ccc2ccccc2c1)C(=O)OCC)NC(=O)c1ccc2ccccc2c1` (stereo unspecified), for which the growth is 136%.

For the molecule `COc1ccc(-c2cc(-c3nnc(SC/C(=N\O)c4ccccc4)n3-c3ccccc3)c3ccccc3n2)cc1`, the growth is 109%.

`CC(=O)Nc1ccc([I+]c2ccc([N+](=O)[O-])cc2)cc1`: the growth is 104%.

`O=[N+]([O-])c1ccc(NS(=O)(=O)c2ccccc2)c2ccccc12`: the growth is 35.9%.

`COc1ccc(-c2c(C#N)cnc(N)c2-c2nc3cc(C)c(C)cc3[nH]2)cc1`: the growth was 82.9%.

Regarding `S=c1n(CNc2ccc(Cl)nn2)nc(-c2cc(Cl)cc(Cl)c2Cl)n1/N=C/c1ccc(Cl)cc1`, the growth was 121%.

Regarding `Cc1ccc2c(c1)Nc1ccc(C)cc1C2(C)C`, the growth is 118%.

Consider `Clc1ccc2c(NCCNc3nc(Cl)nc4ccccc34)ccnc2c1`, for which the growth is 92.3%.

`CN1CCN(Cn2nc(-c3cc(Cl)cc(Cl)c3Cl)n(/N=C/c3ccc(Cl)cc3)c2=S)CC1`: the growth is 97.8%.

Take `C=C1C(=O)O[C@H]2[C@H]1CC/C(COC(=O)c1ccc(Cl)nc1)=C\CC[C@@]1(C)O[C@@H]21`: the growth was 87.2%.

On to `COc1ccc(/C=N/C2=NNC(C)(c3ccccc3O)N2C(Cc2c[nH]c3ccccc23)C(=O)O)cc1` (stereo unspecified), for which the growth was 46.5%.

As for `COc1ccc(/C=C/C(=O)/C=C(/C=C/c2ccc(OC)c(OC)c2OC)OB(F)F)c(OC)c1OC`, the growth was 95.1%.

As for `Cc1cc(N2CCOCC2)nc(N(CCNc2ccnc3cc(Cl)ccc23)Cc2ccco2)n1`, the growth is 50.9%.

Take `NN=C(c1ccc(Cl)cc1)c1ccc(Cl)cc1`: the growth is 96%.

Consider `Cc1cc2c(cc1C)N(C(=O)CCl)CCN2C(=O)CCl`, for which the growth is 85%.

As to `COc1cccc(/C=N/C(=S)NC2(C)C3CCC(C3)C2(C)C)c1O` (stereo unspecified), the growth was 73.2%.

Consider `CC(=O)c1cc2c(N)c(C(=O)Nc3cccc(Cl)c3)sc2nc1C`, for which the growth is 37.4%.

For `CCOC(=O)c1cnc2c(OC)ccc(OC)c2c1Cl`, the growth was 91.8%.

Regarding `CCOc1cccc(Nc2nc(N)nc3[nH]c4ccc(O)cc4c23)c1`, the growth is 51%.

As to `CC(C)CCC[C@@H](C)[C@H]1CC[C@H]2[C@@H]3CC=C4N(c5ccccc5)C(=O)CC[C@]4(C)[C@H]3CC[C@]12C`, the growth is 118%.

Take `C=C(C)[C@@H]1C/C=C(\COC(=O)[C@H](OC(C)=O)C(NC(=O)c2ccccc2)c2ccccc2)CC[C@H]2O[C@]2(C)CC/C=C(\C)CC1` (stereo partly specified): the growth was 84.9% [5 µM].

Consider `C/C(=N/NC(=O)Cn1c2ccccc2c2ccncc21)c1cccs1`, for which the growth was 86.5%.

Regarding `CC(=S)Nc1ccccc1`, the growth is 103%.

Take `Nc1ccc(S(=O)(=O)Nc2cc(I)cc(I)c2)cc1`: the growth is 77.7%.

On to `Cc1cn([C@]2(CF)O[C@H](CO)C2C)c(=O)[nH]c1=O` (stereo partly specified), for which the growth was 115%.

Turning to `COc1cc(NC(C)CCCN2C(=O)c3ccccc3C2=O)c2nccc(C)c2c1OC` (stereo unspecified), the growth is 92.9%.

As to `O=C(O)c1ccccc1C(=O)c1ccc(I)cc1`, the growth was 115%.

As for `CC(C(=O)O)N1C(N)=NNC1c1ccccc1O` (stereo unspecified), the growth is 98.8%.

For `COc1ccc(C2=NN(C(=O)COc3ccc(Cl)cc3)C(O)(c3cc(F)c(Cl)cc3Cl)C2)cc1OC` (stereo unspecified), the growth is 141%.

On to `CCCCNC(=O)Oc1ccc(/C(=C(/CC)Cc2ccccc2)c2ccc(OCCCN(C)C)cc2)cc1`, for which the growth was 76.2%.

Take `COc1ccc(C(=O)Cn2cnc3c(Nc4cc(C(=O)Nc5ccc(N6CCN(CCO)CC6)cc5)ccc4C)ncnc32)cc1`: the growth is 111%.

As for `COc1cc(NC(=O)c2cc(OC)c3ccn(C)c3c2)cc2c1C[C@]1(C)CC[C@@H](O)C(C)(C)[C@H]1O2`, the growth is 1.9% (active).

The next test concerns CCRF-CEM leukemia. The description is as above. The settings on record: 10 µM unless noted.
Regarding `CCC1S/C(=N\N=C(/C)c2cccs2)N(c2ccccc2)C1=O` (stereo unspecified), the growth was -39.5% (active).

As to `COc1ccc2c(c1)/C(=C/c1c(-c3cc(OC)c(OC)c(OC)c3Br)nc3sccn13)C(=O)N2`, the growth is 81%.

With `N#CC(C#N)=C(C#N)c1c[nH]c2ccccc12`, the growth is 65.5%.

For `CNC(=O)NN`, the growth was 65.8%.

Take `ClC1c2ccccc2CCc2ccccc21`: the growth is 98.7%.

As to `COc1ccc(-c2cc3ccc(N(C)C)cc3nc2N)c(F)c1`, the growth was 39.7%.

As for `CCOC(=O)C(C)(CSSCC(C)(NC(=O)c1ccc2ccccc2c1)C(=O)OCC)NC(=O)c1ccc2ccccc2c1` (stereo unspecified), the growth was -42.5% (active).

As to `COc1ccc(-c2cc(-c3nnc(SC/C(=N\O)c4ccccc4)n3-c3ccccc3)c3ccccc3n2)cc1`, the growth was 103%.

Consider `CC(=O)Nc1ccc([I+]c2ccc([N+](=O)[O-])cc2)cc1`, for which the growth is 89.2%.

Take `O=[N+]([O-])c1ccc(NS(=O)(=O)c2ccccc2)c2ccccc12`: the growth is 40.3%.

In the case of `COc1ccc(-c2c(C#N)cnc(N)c2-c2nc3cc(C)c(C)cc3[nH]2)cc1`, the growth is 90.5%.

Turning to `S=c1n(CNc2ccc(Cl)nn2)nc(-c2cc(Cl)cc(Cl)c2Cl)n1/N=C/c1ccc(Cl)cc1`, the growth is -32.8% (active).

`Cc1ccc2c(c1)Nc1ccc(C)cc1C2(C)C`: the growth was 92.8%.

For the molecule `Clc1ccc2c(NCCNc3nc(Cl)nc4ccccc34)ccnc2c1`, the growth was -58.7% (active).

`CN1CCN(Cn2nc(-c3cc(Cl)cc(Cl)c3Cl)n(/N=C/c3ccc(Cl)cc3)c2=S)CC1`: the growth was 33.4%.

Turning to `C=C1C(=O)O[C@H]2[C@H]1CC/C(COC(=O)c1ccc(Cl)nc1)=C\CC[C@@]1(C)O[C@@H]21`, the growth was -32.1% (active).

Turning to `COc1ccc(/C=N/C2=NNC(C)(c3ccccc3O)N2C(Cc2c[nH]c3ccccc23)C(=O)O)cc1` (stereo unspecified), the growth was 19.7%.

As for `COc1ccc(/C=C/C(=O)/C=C(/C=C/c2ccc(OC)c(OC)c2OC)OB(F)F)c(OC)c1OC`, the growth was -2.62% (active).

For `Cc1cc(N2CCOCC2)nc(N(CCNc2ccnc3cc(Cl)ccc23)Cc2ccco2)n1`, the growth was -11.3% (active).

Regarding `NN=C(c1ccc(Cl)cc1)c1ccc(Cl)cc1`, the growth is 89.3%.

On to `Cc1cc2c(cc1C)N(C(=O)CCl)CCN2C(=O)CCl`, for which the growth is -28.8% (active).

For the molecule `COc1cccc(/C=N/C(=S)NC2(C)C3CCC(C3)C2(C)C)c1O` (stereo unspecified), the growth was 57.3%.

Take `CC(=O)c1cc2c(N)c(C(=O)Nc3cccc(Cl)c3)sc2nc1C`: the growth is 92.8%.

Regarding `CCOC(=O)c1cnc2c(OC)ccc(OC)c2c1Cl`, the growth is 5.54% (active).

For the molecule `CCOc1cccc(Nc2nc(N)nc3[nH]c4ccc(O)cc4c23)c1`, the growth is 61.7%.

On to `CC(C)CCC[C@@H](C)[C@H]1CC[C@H]2[C@@H]3CC=C4N(c5ccccc5)C(=O)CC[C@]4(C)[C@H]3CC[C@]12C`, for which the growth was 92.2%.

Turning to `C=C(C)[C@@H]1C/C=C(\COC(=O)[C@H](OC(C)=O)C(NC(=O)c2ccccc2)c2ccccc2)CC[C@H]2O[C@]2(C)CC/C=C(\C)CC1` (stereo partly specified), the growth is -89.5% [5 µM] (active).

Take `C/C(=N/NC(=O)Cn1c2ccccc2c2ccncc21)c1cccs1`: the growth was 91.1%.

On to `CC(=S)Nc1ccccc1`, for which the growth was 102%.

`Nc1ccc(S(=O)(=O)Nc2cc(I)cc(I)c2)cc1`: the growth was -9.38% (active).

Turning to `Cc1cn([C@]2(CF)O[C@H](CO)C2C)c(=O)[nH]c1=O` (stereo partly specified), the growth is 114%.

On to `COc1cc(NC(C)CCCN2C(=O)c3ccccc3C2=O)c2nccc(C)c2c1OC` (stereo unspecified), for which the growth was -14.2% (active).

As for `O=C(O)c1ccccc1C(=O)c1ccc(I)cc1`, the growth is 99.9%.

In the case of `CC(C(=O)O)N1C(N)=NNC1c1ccccc1O` (stereo unspecified), the growth was 82.7%.

For the molecule `COc1ccc(C2=NN(C(=O)COc3ccc(Cl)cc3)C(O)(c3cc(F)c(Cl)cc3Cl)C2)cc1OC` (stereo unspecified), the growth is -62.1% (active).

Consider `CCCCNC(=O)Oc1ccc(/C(=C(/CC)Cc2ccccc2)c2ccc(OCCCN(C)C)cc2)cc1`, for which the growth is 77.1%.

`COc1ccc(C(=O)Cn2cnc3c(Nc4cc(C(=O)Nc5ccc(N6CCN(CCO)CC6)cc5)ccc4C)ncnc32)cc1`: the growth is 105%.

For the molecule `COc1cc(NC(=O)c2cc(OC)c3ccn(C)c3c2)cc2c1C[C@]1(C)CC[C@@H](O)C(C)(C)[C@H]1O2`, the growth was 19.6%.
